This note sets out measurements from PMC11006913.

Common to all, as to experiment: PBM; 200 nM protein, PBS
What all share (settings): dsDNA, one strand shown

Assay [1] addresses NKX2-5 (Homo sapiens, UniProt P52952 125-210, R139K).
The target in assay [2] is NKX2-5 (Homo sapiens, UniProt P52952 125-210).
Assay [3] addresses HOXB9 (Homo sapiens, UniProt P17482 171-250, T197M).
Assay [4] has as its target HOXC9 (Homo sapiens, UniProt P31274 178-260, K195R).
Assay [5] addresses T1, VENTX (Homo sapiens, UniProt O95231 78-163).
T1 sequence: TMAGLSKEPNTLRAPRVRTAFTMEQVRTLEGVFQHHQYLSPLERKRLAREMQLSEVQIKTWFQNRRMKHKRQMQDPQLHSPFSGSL

Assay [6] deals with T2, PAX4 (Homo sapiens, UniProt O43316 9-242, R200K).
T2 sequence: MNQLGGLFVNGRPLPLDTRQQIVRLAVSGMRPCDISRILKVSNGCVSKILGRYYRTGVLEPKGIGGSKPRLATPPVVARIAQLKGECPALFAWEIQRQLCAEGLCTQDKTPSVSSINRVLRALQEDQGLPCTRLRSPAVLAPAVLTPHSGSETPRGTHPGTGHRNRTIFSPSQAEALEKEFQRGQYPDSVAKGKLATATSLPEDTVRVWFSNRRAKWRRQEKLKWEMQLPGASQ

For assay [7], the target named is T3, VENTX (Homo sapiens, UniProt O95231 78-163, Y115F).
T3 sequence: T1 sequence with Y38F

In assay [8] the target is T4, PAX4 (Homo sapiens, UniProt O43316 9-242).
T4 sequence: T2 sequence with K192R

Assay [9] has as its target HOXB9 (Homo sapiens, UniProt P17482 171-250).
Assay [10] concerns the target T5, PAX4 (Homo sapiens, UniProt O43316 9-242, R200Q).
T5 sequence: T2 sequence with K192Q

In assay [11] the target is HOXC9 (Homo sapiens, UniProt P31274 178-260, R193K).
HOXC9 (Homo sapiens, UniProt P31274 178-260, R193K), sequence (P31274 178-260 R193K): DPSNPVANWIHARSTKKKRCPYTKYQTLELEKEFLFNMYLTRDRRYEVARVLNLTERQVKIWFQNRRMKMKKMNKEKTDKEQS
Assay [12] concerns the target T6, PAX4 (Homo sapiens, UniProt O43316 9-242, F177V).
T6 sequence: T2 sequence with F169V, K192R

Assay [13] deals with HOXC10 (Homo sapiens, UniProt Q9NYD6 254-340, K271E).
HOXC10, sequence (Q9NYD6 254-340 K271E): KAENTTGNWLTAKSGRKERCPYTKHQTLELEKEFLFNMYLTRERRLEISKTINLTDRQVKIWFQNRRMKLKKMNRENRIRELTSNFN
The target of assay [14] is T7, PAX4 (Homo sapiens, UniProt O43316 9-242, F177Y).
T7 sequence: T2 sequence with F169Y, K192R

The target of assay [15] is VAX1 (Homo sapiens, UniProt Q5SQQ9 86-172).
VAX1, sequence (Q5SQQ9 86-172): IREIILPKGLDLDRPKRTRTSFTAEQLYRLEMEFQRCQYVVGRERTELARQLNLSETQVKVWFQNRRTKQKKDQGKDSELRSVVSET
Assay [16] concerns the target HOXB9 (Homo sapiens, UniProt P17482 171-250, R186Q).
Assay [17] addresses HOXC9 (Homo sapiens, UniProt P31274 178-260, R222W).
Assay [18] addresses T8, PAX4 (Homo sapiens, UniProt O43316 9-242, R227W).
T8 sequence: T2 sequence with K192R, R219W

Assay [19] deals with HOXA2 (Homo sapiens, UniProt O43364 129-215, Y150S).
HOXA2 (Homo sapiens, UniProt O43364 129-215, Y150S), sequence (O43364 129-215 Y150S): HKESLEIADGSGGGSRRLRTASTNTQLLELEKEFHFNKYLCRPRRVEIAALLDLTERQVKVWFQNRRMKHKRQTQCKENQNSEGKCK
Assay [20] concerns the target HOXA2 (Homo sapiens, UniProt O43364 129-215).

Positions count from the first letter of the chain named.

HOXB9 (Homo sapiens, UniProt P17482 171-250, R186Q), sequence (P17482 171-250 R186Q): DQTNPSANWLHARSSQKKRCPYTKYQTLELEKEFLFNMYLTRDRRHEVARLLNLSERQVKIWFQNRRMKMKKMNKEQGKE
NKX2-5 (Homo sapiens, UniProt P52952 125-210), sequence (P52952 125-210): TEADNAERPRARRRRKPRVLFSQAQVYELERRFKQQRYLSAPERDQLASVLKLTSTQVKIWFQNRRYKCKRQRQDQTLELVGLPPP
HOXB9 (Homo sapiens, UniProt P17482 171-250, T197M), sequence (P17482 171-250 T197M): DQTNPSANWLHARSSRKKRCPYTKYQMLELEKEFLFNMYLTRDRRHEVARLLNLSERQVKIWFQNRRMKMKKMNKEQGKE
NKX2-5 (Homo sapiens, UniProt P52952 125-210, R139K), sequence (P52952 125-210 R139K): as the sequence (P52952 125-210) above, with R15K counted along it
HOXC9 (Homo sapiens, UniProt P31274 178-260, K195R), sequence (P31274 178-260 K195R): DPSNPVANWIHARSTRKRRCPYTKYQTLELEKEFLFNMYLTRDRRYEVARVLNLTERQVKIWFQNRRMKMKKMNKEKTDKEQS
HOXC9 (Homo sapiens, UniProt P31274 178-260, R222W), sequence (P31274 178-260 R222W): as the sequence (P31274 178-260 R193K) above, with K16R, R45W counted along it
HOXB9 (Homo sapiens, UniProt P17482 171-250), sequence (P17482 171-250): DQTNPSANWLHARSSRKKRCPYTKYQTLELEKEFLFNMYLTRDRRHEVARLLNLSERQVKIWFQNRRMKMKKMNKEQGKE
HOXA2 (Homo sapiens, UniProt O43364 129-215), sequence (O43364 129-215): as the sequence (O43364 129-215 Y150S) above, with S22Y counted along it

As for ATAAGTGA, the binding signal in assay [1] is 12.2 upbm affinity estimate (log intensity, higher = more binding, comparable within an allelic series); in assay [2] it was 12 upbm affinity estimate (log intensity, higher = more binding, comparable within an allelic series).
Take CTAATTAA: the binding signal in assay [3] was 10.2 upbm affinity estimate (log intensity, higher = more binding, comparable within an allelic series); in [4] it was 12.7 upbm affinity estimate (log intensity, higher = more binding, comparable within an allelic series); in assay [5], 13.1 upbm affinity estimate (log intensity, higher = more binding, comparable within an allelic series); in assay [6], 12.3 upbm affinity estimate (log intensity, higher = more binding, comparable within an allelic series); in assay [7], 12.4 upbm affinity estimate (log intensity, higher = more binding, comparable within an allelic series); in assay [8] it was 12.9 upbm affinity estimate (log intensity, higher = more binding, comparable within an allelic series). Also, the binding signal in assay [9] was 11.8 upbm affinity estimate (log intensity, higher = more binding, comparable within an allelic series); in assay [10] it was 12.9 upbm affinity estimate (log intensity, higher = more binding, comparable within an allelic series); in assay [11] it was 12.6 upbm affinity estimate (log intensity, higher = more binding, comparable within an allelic series); in assay [12] it was 11.2 upbm affinity estimate (log intensity, higher = more binding, comparable within an allelic series); in [13] it was 12.3 upbm affinity estimate (log intensity, higher = more binding, comparable within an allelic series); in [14], 11.7 upbm affinity estimate (log intensity, higher = more binding, comparable within an allelic series). The binding signal in assay [15] was 13.7 upbm affinity estimate (log intensity, higher = more binding, comparable within an allelic series); in assay [16], 11.6 upbm affinity estimate (log intensity, higher = more binding, comparable within an allelic series); in assay [17] it was 11.2 upbm affinity estimate (log intensity, higher = more binding, comparable within an allelic series); in assay [18], 11.5 upbm affinity estimate (log intensity, higher = more binding, comparable within an allelic series); in assay [19], 11 upbm affinity estimate (log intensity, higher = more binding, comparable within an allelic series); in assay [20], 13 upbm affinity estimate (log intensity, higher = more binding, comparable within an allelic series).
As to GCAATTAA, the binding signal in assay [3] was 10.5 upbm affinity estimate (log intensity, higher = more binding, comparable within an allelic series); in assay [4] it was 13.1 upbm affinity estimate (log intensity, higher = more binding, comparable within an allelic series); in assay [5] it was 12.8 upbm affinity estimate (log intensity, higher = more binding, comparable within an allelic series); in assay [7], 11.9 upbm affinity estimate (log intensity, higher = more binding, comparable within an allelic series); in assay [9], 12.6 upbm affinity estimate (log intensity, higher = more binding, comparable within an allelic series); in assay [10], 12 upbm affinity estimate (log intensity, higher = more binding, comparable within an allelic series). In addition, the binding signal in [11] was 13 upbm affinity estimate (log intensity, higher = more binding, comparable within an allelic series); in assay [13], 12.6 upbm affinity estimate (log intensity, higher = more binding, comparable within an allelic series); in [15] it was 13.2 upbm affinity estimate (log intensity, higher = more binding, comparable within an allelic series); in assay [16] it was 12.4 upbm affinity estimate (log intensity, higher = more binding, comparable within an allelic series); in assay [17], 11.1 upbm affinity estimate (log intensity, higher = more binding, comparable within an allelic series); in assay [19] it was 10.8 upbm affinity estimate (log intensity, higher = more binding, comparable within an allelic series). Further, in assay [20], the binding signal is 12.6 upbm affinity estimate (log intensity, higher = more binding, comparable within an allelic series).
As to GTAATTAA, the binding signal in [3] is 10.6 upbm affinity estimate (log intensity, higher = more binding, comparable within an allelic series); in assay [4], 13.3 upbm affinity estimate (log intensity, higher = more binding, comparable within an allelic series); in assay [5] it was 13 upbm affinity estimate (log intensity, higher = more binding, comparable within an allelic series); in assay [6], 12 upbm affinity estimate (log intensity, higher = more binding, comparable within an allelic series); in [7] it was 12.4 upbm affinity estimate (log intensity, higher = more binding, comparable within an allelic series); in [8], 12.6 upbm affinity estimate (log intensity, higher = more binding, comparable within an allelic series). The binding signal was 12.6 upbm affinity estimate (log intensity, higher = more binding, comparable within an allelic series) in assay [9]; 12.5 upbm affinity estimate (log intensity, higher = more binding, comparable within an allelic series) in assay [10]; 13.2 upbm affinity estimate (log intensity, higher = more binding, comparable within an allelic series) in assay [11]; 10.8 upbm affinity estimate (log intensity, higher = more binding, comparable within an allelic series) in [12]; 12.9 upbm affinity estimate (log intensity, higher = more binding, comparable within an allelic series) in assay [13]; 11.3 upbm affinity estimate (log intensity, higher = more binding, comparable within an allelic series) in assay [14]. The binding signal in assay [15] is 13.8 upbm affinity estimate (log intensity, higher = more binding, comparable within an allelic series); in assay [16] it was 12.4 upbm affinity estimate (log intensity, higher = more binding, comparable within an allelic series); in assay [17], 11.3 upbm affinity estimate (log intensity, higher = more binding, comparable within an allelic series); in assay [18], 11.2 upbm affinity estimate (log intensity, higher = more binding, comparable within an allelic series); in assay [19], 11.1 upbm affinity estimate (log intensity, higher = more binding, comparable within an allelic series); in assay [20], 13.2 upbm affinity estimate (log intensity, higher = more binding, comparable within an allelic series).
Turning to AATTAATG, the binding signal in [3] is 10.2 upbm affinity estimate (log intensity, higher = more binding, comparable within an allelic series); in assay [4] it was 12.8 upbm affinity estimate (log intensity, higher = more binding, comparable within an allelic series); in assay [5], 12.5 upbm affinity estimate (log intensity, higher = more binding, comparable within an allelic series); in assay [6] it was 11.9 upbm affinity estimate (log intensity, higher = more binding, comparable within an allelic series); in assay [7] it was 11.8 upbm affinity estimate (log intensity, higher = more binding, comparable within an allelic series); in [8] it was 12.5 upbm affinity estimate (log intensity, higher = more binding, comparable within an allelic series). The binding signal is 12.1 upbm affinity estimate (log intensity, higher = more binding, comparable within an allelic series) in [9]; 12.3 upbm affinity estimate (log intensity, higher = more binding, comparable within an allelic series) in assay [10]; 12.8 upbm affinity estimate (log intensity, higher = more binding, comparable within an allelic series) in assay [11]; 10.6 upbm affinity estimate (log intensity, higher = more binding, comparable within an allelic series) in assay [12]; 12 upbm affinity estimate (log intensity, higher = more binding, comparable within an allelic series) in assay [13]; 11.2 upbm affinity estimate (log intensity, higher = more binding, comparable within an allelic series) in [14]. For the same sequence, the binding signal is 13.1 upbm affinity estimate (log intensity, higher = more binding, comparable within an allelic series) in assay [15]; 11.8 upbm affinity estimate (log intensity, higher = more binding, comparable within an allelic series) in assay [16]; 11 upbm affinity estimate (log intensity, higher = more binding, comparable within an allelic series) in assay [17]; 11.1 upbm affinity estimate (log intensity, higher = more binding, comparable within an allelic series) in assay [18]; 11 upbm affinity estimate (log intensity, higher = more binding, comparable within an allelic series) in [19]; 12.5 upbm affinity estimate (log intensity, higher = more binding, comparable within an allelic series) in assay [20].
With AATTAATA, the binding signal in [3] is 10.3 upbm affinity estimate (log intensity, higher = more binding, comparable within an allelic series); in assay [4] it was 12.8 upbm affinity estimate (log intensity, higher = more binding, comparable within an allelic series); in assay [5], 12.3 upbm affinity estimate (log intensity, higher = more binding, comparable within an allelic series); in [6], 12 upbm affinity estimate (log intensity, higher = more binding, comparable within an allelic series); in assay [7], 11.6 upbm affinity estimate (log intensity, higher = more binding, comparable within an allelic series); in [8], 12.5 upbm affinity estimate (log intensity, higher = more binding, comparable within an allelic series). The binding signal in assay [9] is 12 upbm affinity estimate (log intensity, higher = more binding, comparable within an allelic series); in [10] it was 12.3 upbm affinity estimate (log intensity, higher = more binding, comparable within an allelic series); in [11] it was 12.7 upbm affinity estimate (log intensity, higher = more binding, comparable within an allelic series); in assay [12] it was 10.8 upbm affinity estimate (log intensity, higher = more binding, comparable within an allelic series); in [13], 12 upbm affinity estimate (log intensity, higher = more binding, comparable within an allelic series); in [14], 11.2 upbm affinity estimate (log intensity, higher = more binding, comparable within an allelic series). For the same sequence, the binding signal is 12.9 upbm affinity estimate (log intensity, higher = more binding, comparable within an allelic series) in assay [15]; 11.8 upbm affinity estimate (log intensity, higher = more binding, comparable within an allelic series) in assay [16]; 11.3 upbm affinity estimate (log intensity, higher = more binding, comparable within an allelic series) in [17]; 11.2 upbm affinity estimate (log intensity, higher = more binding, comparable within an allelic series) in assay [18]; 11.1 upbm affinity estimate (log intensity, higher = more binding, comparable within an allelic series) in assay [19]; 12.1 upbm affinity estimate (log intensity, higher = more binding, comparable within an allelic series) in [20].
In the case of CCGGGCCA, the binding signal in assay [1] is 9.01 upbm affinity estimate (log intensity, higher = more binding, comparable within an allelic series); in assay [2], 8.94 upbm affinity estimate (log intensity, higher = more binding, comparable within an allelic series).
As to ACTAGTAC, the binding signal in assay [1] was 10.7 upbm affinity estimate (log intensity, higher = more binding, comparable within an allelic series); in assay [2], 10.7 upbm affinity estimate (log intensity, higher = more binding, comparable within an allelic series).
As for GGTAATTA, the binding signal in [3] was 10.6 upbm affinity estimate (log intensity, higher = more binding, comparable within an allelic series); in assay [4], 13.2 upbm affinity estimate (log intensity, higher = more binding, comparable within an allelic series); in assay [5] it was 13.2 upbm affinity estimate (log intensity, higher = more binding, comparable within an allelic series); in assay [6], 12 upbm affinity estimate (log intensity, higher = more binding, comparable within an allelic series); in [7] it was 12.6 upbm affinity estimate (log intensity, higher = more binding, comparable within an allelic series); in assay [8] it was 12.5 upbm affinity estimate (log intensity, higher = more binding, comparable within an allelic series). The binding signal in assay [9] is 12.3 upbm affinity estimate (log intensity, higher = more binding, comparable within an allelic series); in assay [10], 12.4 upbm affinity estimate (log intensity, higher = more binding, comparable within an allelic series); in assay [11], 13.1 upbm affinity estimate (log intensity, higher = more binding, comparable within an allelic series); in assay [12], 10.7 upbm affinity estimate (log intensity, higher = more binding, comparable within an allelic series); in assay [13], 12.7 upbm affinity estimate (log intensity, higher = more binding, comparable within an allelic series); in [14] it was 11.1 upbm affinity estimate (log intensity, higher = more binding, comparable within an allelic series). Further, the binding signal in assay [15] was 14.1 upbm affinity estimate (log intensity, higher = more binding, comparable within an allelic series); in [16], 12.2 upbm affinity estimate (log intensity, higher = more binding, comparable within an allelic series); in assay [17], 11 upbm affinity estimate (log intensity, higher = more binding, comparable within an allelic series); in [18], 11.1 upbm affinity estimate (log intensity, higher = more binding, comparable within an allelic series); in assay [19] it was 11 upbm affinity estimate (log intensity, higher = more binding, comparable within an allelic series); in assay [20], 13.4 upbm affinity estimate (log intensity, higher = more binding, comparable within an allelic series).
